Screens deposited in PubChem BioAssay by National Center for Advancing Translational Sciences (NCATS).
Sampled rows, rich in hits. Any-hit rate of the full collection: about 19%.
TDP1 cell noCPT: qHTS for Inhibitors of human tyrosyl-DNA phosphodiesterase 1 (TDP1): qHTS in cells in absence of CPT | DT40 Tdp1-/- hTDP1 cells, no CPT, ATP luminescence, 48 h | Potency, µM (titrated, usually from 46.2 µM), for inactives: at the top dose activity change, negative = growth inhibition, usual class: inhibitors | 15% of 420,000 active | AID 686978, 2013; also: nearly all actives have a fitted effect of over 55% in size
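Chicken DT40 Tdp1-/- cells complemented with human TDP1, screened without camptothecin (DMSO vehicle only), 400 cells/well. Compounds pin-transferred, cells incubated at 37 °C for at least 48 hr. Growth read as ATP-dependent luminescence (CellTiter-Glo, 30 min at RT).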
TDP1 block: qHTS Assay for Inhibitors of Tyrosyl-DNA Phosphodiesterase (TDP1); Tyrosyl-DNA phosphodiesterase 1 (Homo sapiens), Q9NUW8; recombinant TDP1, AlphaScreen DNA substrate cleavage; Potency, µM (series often up to 130 µM), for the others: top-dose activity change, negative = inhibition, hits mostly inhibitors; 0.28% of 350,000 active; also: nearly all actives have a fitted effect of over 40% in size
Target sequence (Q9NUW8 whole entry, looked up): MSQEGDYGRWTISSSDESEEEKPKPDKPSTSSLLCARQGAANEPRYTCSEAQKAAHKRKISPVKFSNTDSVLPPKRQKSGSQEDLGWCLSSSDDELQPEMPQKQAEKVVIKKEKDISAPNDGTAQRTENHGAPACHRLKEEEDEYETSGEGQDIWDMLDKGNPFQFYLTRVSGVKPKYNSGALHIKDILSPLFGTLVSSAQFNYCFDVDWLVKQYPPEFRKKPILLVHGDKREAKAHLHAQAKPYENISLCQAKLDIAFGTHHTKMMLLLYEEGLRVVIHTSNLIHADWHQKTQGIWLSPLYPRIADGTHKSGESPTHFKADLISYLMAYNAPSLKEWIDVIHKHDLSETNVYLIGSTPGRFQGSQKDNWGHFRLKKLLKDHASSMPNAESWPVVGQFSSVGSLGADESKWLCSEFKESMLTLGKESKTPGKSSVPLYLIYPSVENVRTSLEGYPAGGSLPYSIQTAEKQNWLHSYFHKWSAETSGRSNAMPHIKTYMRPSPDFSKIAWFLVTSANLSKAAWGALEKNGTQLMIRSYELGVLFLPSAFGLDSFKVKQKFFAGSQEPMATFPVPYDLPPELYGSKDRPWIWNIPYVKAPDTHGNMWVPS
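E. coli-derived human Tdp1, 1 nM final. Cpd preinc 15 min RT; substrate 15 nM final, 5 min RT; AS bead mix 10 ug/ml final, 10 min RT. Signal loss = tyrosine-FITC cleavage. No-enzyme wells = max signal.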
Gal4-VP16 FLuc: VP16 counterscreen qHTS for inhibitors of ROR gamma transcriptional activity | 3.5% of 310,000 active | AID 2546, 2010 | Potency, µM (titrated, usually from 53.6 µM), for inactives: at the highest dose activity, negative = inhibition, usual class: inhibitors | Drosophila S2 Gal4-VP16 UAS-luciferase, luminescence, 20 h;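 also: Gal4-VP16 expression switched on by copper sulfate through the metallothionein promoter; nearly all actives have a fitted effect of over 50% in size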
DT40 TDP1 CPT: qHTS for Inhibitors of human tyrosyl-DNA phosphodiesterase 1 (TDP1): qHTS in cells in presence of CPT. chicken DT40 Tdp1-/-;hTDP1 cells + 20 nM CPT, ATP luminescence, 48 h. Potency, µM (titrated, usually from 46.2 µM), without a hit: at the highest dose activity change, negative = growth inhibition, hits mostly inhibitors. 12% of 420,000 active. AID 686979, 2013; also: nearly all actives have a fitted effect of over 55% in size
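Chicken DT40 Tdp1-/- cells stably complemented with human TDP1 were seeded at 400 cells/well in medium containing 20 nM camptothecin, exposed to pin-transferred compounds, and grown at 37 °C for at least 48 hr. Viability was read as ATP luminescence.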
RORgamma inh: qHTS for inhibitors of ROR gamma transcriptional activity | Drosophila S2 Gal4-RORgamma UAS-luciferase reporter, 20 h | Potency, µM (titrated, usually from 53.6 µM), without a hit: top-dose activity change, negative = inhibition, actives largely listed as inhibitors | 5.4% of 310,000 active | AID 2551, 2010; also: nearly all actives have a fitted effect of over 60% in size
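In this cell-based reporter format, copper sulfate (700 uM final) drives Gal4–ROR gamma fusion expression from a metallothionein promoter in Drosophila Schneider cells; compounds preincubated 1 hr, reporter read after 20 hr at ambient temperature.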
Active calls of the source: *; ? = inconclusive; . = no result given; ! = a repeat was not active; [ ] = remark or other dose. Calls follow the shape of the dose curve; as a rule, active = well fitted curve in the direction sought with a large enough effect; inconclusive = small, poorly fitted or top-dose-only effect, or another doubt; inactive = no such curve, though single readings can be large; an effect the other way counts as inactive or inconclusive. % is scaled to controls: 0 for no effect and ±100 for the full control effect; potency is read from the fitted curve at half-maximal effect.

SMILES | TDP1 cell noCPT | TDP1 block | Gal4-VP16 FLuc | DT40 TDP1 CPT | RORgamma inh
O=C(C[C@H]1C/C=C\C[C@H](NC(=O)OCC2c3ccccc3-c3ccccc32)C(=O)OC[C@@H]2CCCN2C1=O)N[C@H](CO)Cc1ccccc1 | 9.2µM* | -4% | . | 10µM* | .
CCOC(=O)c1c(C)[nH]c(C)c1C(=O)CSc1nnc(-c2ccc(OC(F)F)cc2)o1 | 12µM* | -1% | ? | ? | ?
O=C(Nc1ccc(CN2CCS(=O)(=O)CC2)cc1)c1ccc(F)cc1 | 4% | -6% | -15% | 0% | 10%
COc1ccc(-n2c(SCCC#N)nnc2-c2cc(Cl)ccc2OC)cc1Cl | 16µM* | 4% | -9% | ? | -7%
O=C(COc1ccccc1)Nc1cccc(S(=O)(=O)N2CCCC2)c1 | -27% | -1% | . | -18% | .
CCOc1ccc(CNC(=O)c2oc3c(c2C)-c2nn(Cc4cccc(Cl)c4)cc2CC3)cc1 | 16µM* | 1% | . | 18µM* | .
Clc1ccc(OCCN2CCN(c3ncnc4sccc34)CC2)cc1 | 0.58µM* | 7% | 0.63µM* | 0.58µM* | ?
COc1ccccc1C(=O)COC(=O)Cc1n[nH]c(=O)c2ccccc12 | -27% | -7% | . | 1% | .
COCCNC(=O)c1cnn2c(C(F)F)cc(-c3ccccc3)nc12 | 21µM* | 3% | 5% | ? | 0%
CC(=O)c1c(C)oc2ccc(NS(=O)(=O)c3cccs3)cc12 | ? | -5% | 10% | ? | 42%
O=C(NC1CC2CCCC(C1)N2Cc1ccccc1)c1cccc(F)c1 (stereo not given) | -2% | 4% | 1% | 0% | 4%
CC(=O)Cc1nsc(NC(=O)c2ccc(-c3ccc(F)cc3)o2)n1 | ? | 5% | -8%[10 µM] | -13% | 0%
COc1ccc(-c2c(C#Cc3ccsc3)c3cc(-c4ccc5[nH]ccc5c4)ccc3n2C)cc1 | ? | -3% | . | -23% | .
CC(=O)N1CCCc2cc(S(=O)(=O)N3CCCC(C(=O)NCc4ccccc4)C3)ccc21 (stereo not given) | 26µM*! | 6% | 2% | ? | 14%
COc1ccc(-c2cc3nc(C)c(CCC(=O)N4CCN(c5ccccc5F)CC4)c(C)n3n2)c(OC)c1 | 29µM* | 5% | . | ? | .
O=C(C[C@H]1C/C=C\CC[C@@H](Cc2ccc(F)cc2)C(=O)OC[C@H]2CCCN2C1=O)N[C@@H](CO)Cc1ccccc1 | 15µM* | 1% | . | ? | .
COc1ccc(C2C(O)C(c3c[nH]c4ccccc34)=NN2C(=O)CCl)cc1 (stereo not given) | 0.58µM* | 9% | 10µM* | 0.33µM* | 13µM*
COc1cccc(CN=CC2=C(O)CC(C)(C)CC2=O)c1OC | -12% | 7% | 22% | 3% | 16%
Cc1ccc(C)c(NC(=O)CN(C)C(=O)c2ccc(-c3cccc(C(F)(F)F)c3)o2)c1 | 15µM* | 2% | . | ? | .
COc1ccc(OC)c(-c2csc(NC(=O)CSc3ccccc3)n2)c1 | 13µM* | -2% | ? | ? | -28%
CC(=O)c1cccc(NC(=O)c2sc3nc4n(c(=O)c3c2C)CCCC4)c1 | -5% | 2% | 2% | ? | -27%
COc1ccc(-c2cc(NC=O)c3ncc(-c4cccc(C(C)=O)c4)n3c2)cc1 | 18µM* | . | . | ? | .
Cc1ccc2[nH]c(=O)c(CN(CCCO)Cc3nnnn3Cc3ccccc3)cc2c1 | 11µM* | 2% | . | ? | .
CC(C)C[C@H]1CN([C@@H](CC(C)C)CN2CCC[C@@H]2CN2C(=S)NC[C@@H]2Cc2ccc(O)cc2)C(=S)N1CCc1ccccc1 | 9.2µM* | . | . | 13µM* | .
NC(=O)CC(NC(=O)c1ccccc1)c1ccc(N2CCC(Br)CC2)c([N+](=O)[O-])c1 (stereo not given) | 10µM* | 5% | 13µM* | 18µM* | ?
SMILES | TDP1 cell noCPT | TDP1 block | Gal4-VP16 FLuc | DT40 TDP1 CPT | RORgamma inh
CCOC(=O)N1CCN(S(=O)(=O)c2ccc(C)cc2)C1c1ccccc1 (stereo not given) | ? | 5% | 1% | ? | 11%
Cc1ccc(-c2nc3cc(C)ccc3o2)cc1 | -25% | 7% | 14µM* | 1% | 11µM*
COC(=O)CSc1nc2sc3c(c2c(=O)n1-c1ccccc1)CCN(C)C3 | ? | 4% | -12% | -21% | -32%
CC(=O)C[C@H](O)CC(=O)[C@H]1OC(=O)CCCCCCCCc2ccccc21 | ? | 1% | . | ? | .
N=C(N)c1ccc(N=Nc2c(O)ccc3c2[nH]c2ccccc23)cc1 | 7.3µM* | . | . | 21µM* | .
Cc1csc(/N=C/c2ccc([N+](=O)[O-])cc2)n1 | 1% | 6% | -4% | 5% | 7%
CCOC(=O)c1c(NC(=O)Cc2cccs2)sc(C(=O)NC2CCCC2)c1C | -20% | 3% | 0% | 1% | 25%
COc1ccc(C2OC(=O)CC2C(=O)NCc2ccc(C)cc2)cc1OC (stereo not given) | 1% | 5% | 2% | 10% | 16%
CCCCn1c2ccc(F)cc2c2nnc(SCCN(CC)CC)nc21 | 26µM* | 2% | . | 21µM* | .
CN(C)/C=N/C(=S)Nc1ccc(Cl)cc1Cl | ? | 3% | 5%[10 µM] | 6% | 13µM*
Cc1nc2ccc([N+](=O)[O-])cc2c(=O)n1Cc1ccc(Cl)cc1 | ? | . | -10% | ? | ?
CCCCn1c(NCc2ccc(OC)cc2O)nc2ccccc21 | 10µM* | 5%[2.28 µM] | . | 15µM* | .
CCCN(CCC)C(=O)CSc1nc2ccsc2c(=O)n1NC(=O)c1ccccc1 | ? | 6% | -4% | -9% | ?
COc1ccc(OC2C(=O)N(c3ccc(C)c(C)c3)C2c2ccc(OC)c(OC)c2)cc1 (stereo not given) | 15µM* | 2% | 0% | ? | -23%
CCOc1ccc(-c2cc(C(=O)NCCc3ccc(OC)c(OC)c3)[nH]n2)cc1 | ? | 3% | . | ? | .
COc1ccc(-c2nc3c(c(SCC(=O)N4CCOCC4)n2)Cc2c(CO)cnc(C)c2O3)cc1 | 10µM* | 8% | -19% | 15µM* | -38%
Cc1[nH]c2ccccc2c1/C=C/c1nc2ccccc2c(=O)n1-c1ccc([N+](=O)[O-])cc1 | 2.1µM* | -1% | -7% | ? | -17%
Cc1c2cnn(CC(=O)N3CCN(c4ccccc4)CC3)c(=O)c2c(C)n1Cc1ccc(F)cc1 | 13µM* | 3% | . | 21µM* | .
COc1ccc(CNC(=O)C(CC(C)C)N2Cc3ccccc3C2=O)cc1 (stereo not given) | ? | 0% | . | ? | .
CCCCn1c(-c2sccc2C)n[nH]c1=S | ? | 3% | 11µM* | 8% | 5µM*
